# Tb PGK inh: inhibitors of T. brucei phosphoglycerate kinase. P07378. PGK/GAPDH coupled, Kinase-Glo luminescence, 60 min. Potency, µM (series often up to 57.5 µM), for inactives: top-dose activity change, negative = inhibition, usual class: inhibitors. 0.043% of 380,000 active; note: potency is the fitted concentration of half-maximal effect; nearly all actives have a fitted effect of over 60% in size
#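 Recombinant glycosomal PGK reaction used 1,3-bisphosphoglycerate generated in-well by GAPDH (100nM final) in 100mM TEA pH 7.6, 5mM MgCl2, 0.01% Tween-20. After 60 minutes at room temperature, ATP was read by Kinase-Glo Plus luminescence end-point.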
# Tb PFK inh: inhibitors of T. brucei phosphofructokinase. O15648. T. brucei PFK, ADP-Glo luminescence. Potency, µM (series often up to 57.5 µM), for inactives: at the top dose activity, negative = inhibition, hits mostly inhibitors. 0.17% of 330,000 active. AID 485367;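 note: potency is the fitted concentration of half-maximal effect; 0% = uninhibited 1x PFK enzyme wells and -100% = no-enzyme wells; nearly all actives have a fitted effect of over 60% in size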
# Target sequence (O15648 whole entry, looked up): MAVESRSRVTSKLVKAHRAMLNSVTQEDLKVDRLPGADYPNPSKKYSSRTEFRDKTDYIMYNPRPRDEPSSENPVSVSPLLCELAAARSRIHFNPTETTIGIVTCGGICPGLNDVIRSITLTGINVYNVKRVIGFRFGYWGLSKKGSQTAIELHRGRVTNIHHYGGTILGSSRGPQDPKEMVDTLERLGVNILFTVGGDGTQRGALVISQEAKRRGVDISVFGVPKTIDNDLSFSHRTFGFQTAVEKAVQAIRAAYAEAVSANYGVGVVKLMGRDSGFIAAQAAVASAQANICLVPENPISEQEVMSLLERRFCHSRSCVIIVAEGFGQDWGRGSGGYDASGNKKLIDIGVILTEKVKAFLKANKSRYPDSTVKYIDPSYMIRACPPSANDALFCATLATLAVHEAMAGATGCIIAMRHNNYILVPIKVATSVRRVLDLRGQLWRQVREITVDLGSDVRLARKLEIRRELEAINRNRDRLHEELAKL
#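 ADP-Glo luminescence quantified ADP after 45 min at room temperature, with 1.25 nM T. brucei PFK, 0.1 mM ATP and 0.5 mM fructose-6-phosphate in pH 8.0 TEA buffer. qHTS titrations up to 57 µM; curves classified by quality.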
# PI4K2A inh: PI4K2A (human) kinase inhibition | Q9BTU6 | purified PI4K2A, ADP-Glo luminescence, 1 h; hits give low values | activity change, negative = inhibition, % at 76.9 µM | 0.13% of 420,000 active | AID 1346378; in the data active = activity change below about -50%; inconclusive = mostly about -30% to -49%;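 note: -100% = wells without enzyme as full effect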
#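 Compounds are screened against recombinant PI4K2A using PI as substrate and ATP, the latter dispensed at 300 microM. Reactions run one hour at ambient temperature before ADP-Glo detection; full inhibition defined by wells lacking enzyme.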
# PI5P4Ka inh: inhibitors of human PI5P4K alpha | P48426 | PI5P4Kalpha enzyme, ADP-Glo luminescence, 60 min; hits give low values | 1.2% of 330,000 active | max response, % | AID 652105; active = max response of -50% or lower; inconclusive = between -30% and -50%; inactive = -30% or higher; note: value at the top dose of about 77 µM
#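 Controls without substrate or without enzyme flank wells where PI5P4Kalpha converts substrate using 5 microM ATP (final). Incubation lasts 60 minutes at room temperature; ADP formed is read by ADP-Glo luminescence.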
# Pin1 inh: inhibitors of human Pin1. Potency, µM (top dose mostly 115 µM), inactives show top-dose activity, negative = inhibition, usual class: inhibitors. 0.009% of 390,000 active. Pin1 FP peptide displacement, HiFluor488, 10 min. Q13526. AID 504891; active = well fitted inhibition curve with a large enough effect in the polarisation, with a control signal flat, not every such curve was filed as active; inconclusive = small, poorly fitted or top-dose-only effect, or effect the other way, or a change in a side signal; inactive = no such curve, though single readings can be large or run the other way; the % refers to the polarisation; note: potency is the fitted concentration of half-maximal effect
# Target sequence (Q13526 whole entry, looked up): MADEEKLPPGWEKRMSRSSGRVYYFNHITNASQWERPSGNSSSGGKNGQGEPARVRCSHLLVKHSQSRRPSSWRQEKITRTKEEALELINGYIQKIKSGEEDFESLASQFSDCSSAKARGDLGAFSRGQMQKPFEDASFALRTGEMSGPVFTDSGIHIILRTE
# Active calls of the source: *; i = inactive; ? = inconclusive; · = no result given. Many of the other results were omitted from the sample, so hits are more common in it than they were. Unless noted, calls come from the whole dose curve; as a rule, active = well fitted curve in the direction sought with a large enough effect; inconclusive = small, poorly fitted or top-dose-only effect, or another doubt; inactive = no such curve, though single readings can be large; an effect the other way counts as inactive or inconclusive. Unless noted, % is set by controls: 0 for no effect and ±100 for the full control effect.
SMILES,Tb PGK inh,Tb PFK inh,PI4K2A inh,PI5P4Ka inh,Pin1 inh
COc1ccccc1-c1cc(C(=O)Nc2cc(C)on2)no1,-0.3%,1.8%,-84.6*,·,-4.0%
N=C1/C(=C/c2ccc(-c3cccc(C(=O)O)c3)o2)C(=O)N=C2SC(CC(=O)N3CCOCC3)=NN12,?,-6.8%,-6.5,-83.4*,?
CC1=C(C(=O)OCc2ccccc2)C(c2ccc3c(c2)OCO3)NC(=O)N1CCCC(=O)O (stereo not drawn),-7.6%,·,-0.8,-78.3*,-1.2%
O=C(O)c1ccc(-n2cccc2/C=N\NC(=O)c2cc3cc(Br)ccc3o2)cc1,?,-29.1%,-10.0,-92.7*,?
CS(=O)(=O)N1Cc2ccccc2CC1C(=O)OCC(=O)NCc1ccccc1 (stereo not drawn),-8.5%,?,0.9,?,-10.4%
N#CN1CCC(NC(=O)c2cccc(F)c2)CC1,·,·,·,·,-3.9%
COC(=O)[C@]12C[C@H](CC(=O)NCc3ccc(C)o3)C(=O)N(Cc3cccc4ccccc34)C1=C[C@H](C(C)(C)C)O[C@@H]2C,·,·,-4.7,·,·
O=C(NCc1ccncc1)c1ccc2nc([C@@H]3O[C@H](CO)[C@H](O)[C@H](O)[C@H]3O)[nH]c2c1,·,·,4.3,0.9,·
O=C(Cc1ccc(Cl)cc1)Nc1ccc(N2CCCC2)cc1,-1.0%,7.2%,-8.5,-7.4,14.8%
CCS(=O)(=O)Nc1cccc(-c2nc3cccnc3s2)c1,i,-0.9%,-2.2,-2.1,0.2%
CCOC(=O)Nc1ccc2c(c1)[C@@]1(CC(=O)N(CC(C)C)C1c1ccccc1)C(=O)N2C (stereo partly drawn),·,·,-4.2,·,·
Cc1cccc2c(N=Nc3ccc(S(=O)(=O)Nc4ccc(Cl)cc4)cc3[N+](=O)[O-])c(O)[nH]c12,0.9%,6.7%,0.1,-74.2*,-2.5%
N#Cc1cc2c([nH]c1=S)CCCC2,1.1%,?,-3.4,-72.6*,2.5%
Cc1cc(N2C(=O)C(O)=C(C(=O)c3cc4ccccc4o3)C2c2cccc(Br)c2)no1 (stereo not drawn),8.8%,-2.6%,-2.2,-53.0*,0.1%
CCC1(CC)NC(=O)N(CC(=O)Nc2sc3c(c2C(N)=O)CCC3)C1=O,-10.2%,-11.4%,?,-69.6*,?
CC1OC(OC2C(Oc3c(-c4ccc(O)cc4)oc4cc(O)cc(O)c4c3=O)OC(COC3O[C@@H](C)[C@H](O)[C@@H](O)C3O)C(O)C2O)C(O)C(O)C1O (stereo partly drawn),2.1%,2.1%,2.5,5.6,4.4%
COc1cccc(NC(=O)/C=C/c2ccco2)c1,-12.4%,-9.2%,-3.2,-4.2,10.6%
Cc1ccc(NS(=O)(=O)c2ccc3c(c2)N(C)C(=O)CO3)cc1C,·,·,·,·,4.5%
COc1ccc(/C=N\n2nnc3ccccc32)cc1,-21.5%,-0.1%,-59.0*,-13.0,0.9%
O=C(O)CCc1cc(I)c(Oc2ccc(O)c(I)c2)c(I)c1,·,-1.4%,·,·,·
Cc1cc(N2C(=O)c3ccccc3C2=O)n[nH]1,·,·,·,·,-5.9%
C#CCOCCOCCOCCNc1nc(N2CCN(C(=O)CCCCCCCCCCNC(=O)[C@H](CCCCN)n3cc(CCCC(=O)O)nn3)CC2)nc(N2CCN(C(=O)CCCCCCCCCCNC(=O)[C@H](CCCCN)n3cc(CCCC(=O)O)nn3)CC2)n1,-5.2%,-22.2%,-6.3,-55.6*,14.0%
CC1=C(C(=O)OCc2ccccc2)C(c2ccc([N+](=O)[O-])cc2)NC(=O)N1CCCC(=O)O (stereo not drawn),-7.8%,0.3%,4.7,-68.2*,-6.5%
O=C(Nc1ccccc1)c1cn2ccccc2n1,-25.1%,-2.3%,-24.1,-4.2,2.2%
N#Cc1cccc(NS(=O)(=O)c2ccc3c(c2)CCC(=O)N3)c1,·,·,·,·,-3.1%
SMILES,Tb PGK inh,Tb PFK inh,PI4K2A inh,PI5P4Ka inh,Pin1 inh
Cc1cc(NC(=O)COc2cc(F)cc(F)c2)n(-c2ccccc2)n1,·,·,-4.5,·,·
CC(C)S(=O)(=O)C1=NSC2=NC(=O)/C(=C\c3ccc(OC(=O)c4ccco4)cc3)C(=N)N21,i,-9.8%,-8.6,-76.1*,-2.7%
Cc1cccc(C(=O)Oc2ccc(/C=N/NC(=O)c3cc(O)cc(O)c3)cc2)c1,?,-15.8%,0.6,-76.7*,?
O=c1c(O[C@@H]2O[C@H](CO)[C@H](O)[C@H](O)[C@H]2O)c(-c2ccc(O)c(O)c2)oc2cc(O)cc(O)c12,·,6.75µM*,·,·,·
COc1ccc(N=C2NC(=O)/C(=C/c3ccco3)S2)cc1,-5.5%,1.0%,-10.3,-27.3,16.5%
CCCOc1ccc(N)cc1N,-6.1%,-1.8%,-58.3*,-64.6*,?
C=c1[nH]cc(C(C)c2c(C)n(C)c3ccccc23)/c1=C/C (stereo not drawn),·,·,-5.8,·,·
COc1ccccc1C(=O)NC(=O)CSc1nnc(N)s1,3.5%,-8.2%,3.6,-59.6*,-3.0%
C(=C\n1nnc2ccccc21)/c1ccc[nH]1,-9.1%,-28.5%,-19.3,-76.8*,-15.6%
COc1ccc(Cn2c(/C=C/c3ccccc3)nc3ccccc32)cc1,?,-6.3%,-2.0,·,9.7%
CC1(C)CC(=O)C2=C(C1)Nc1[nH]c(=S)[nH]c(=O)c1C2c1ccccc1 (stereo not drawn),-1.2%,-3.1%,5.7,-57.1*,3.3%
COc1ccc(OCC(=O)Nc2ccc(C(=O)Nc3ccccc3C(=O)O)cc2)cc1,-7.8%,0.2%,2.3,?,-3.1%
COc1ccc2nc(-c3cccc(F)c3)sc2c1,·,·,·,·,-3.3%
CCn1c(SCc2nc3sc(C(=O)O)c(C)c3c(=O)[nH]2)nnc1-c1ccc(Cl)cc1,-2.6%,3.0%,-0.1,-55.8*,6.4%
O=C1c2ccccc2C(=O)N1c1ccccc1O,·,·,·,·,-2.1%
COc1ccccc1C(c1c(O)nc(SC)[nH]c1=O)c1c(O)nc(SC)[nH]c1=O,-6.5%,·,3.6,-51.3*,-3.0%
COc1ccc2nc(SCc3ncc(C)c(OC)c3C)[nH]c2c1,·,·,3.4,·,·
CCOC(=O)[C@@]12CN(C(=O)OC(C)(C)C)CC=C1N(Cc1ccc(OC)cc1)C(=O)[C@H]2CC(=O)NCCCCc1ccccc1,·,·,-0.7,·,·
Oc1ccc(Nc2ccccc2F)c2cccnc12,·,·,-51.9*,·,-11.8%
O=C1c2ccccc2-c2nc3ccccc3nc21,-4.5%,-0.9%,-9.9,-0.7,2.2%
CC(=O)c1ccc(NC(=O)CSc2nnc(-c3ccco3)c(-c3ccco3)n2)cc1,-22.3%,-11.7%,?,-64.1*,·
Cc1ccc(Nc2n[nH]c(=S)s2)cc1,-1.8%,·,-7.8,-67.5*,·
CCN(CCCNc1cc2c(c(N)c1S(=O)(=O)O)C(=O)c1ccccc1C2=O)c1ccccc1,?,·,?,-55.8*,·
COc1ccc(C=C2SC(=O)NC2=O)cc1OC,4.5%,·,3.6,-27.0,-0.7%
O=C(COc1ccc2c(c1)CCC2)Nc1ccccn1,?,-25.7%,-62.1*,-15.2,-6.5%
Cc1ccc(/C=C2/NC(=O)N(Cc3ccccc3)C2=O)o1,-3.3%,?,-6.3,-57.2*,?
Cc1coc2c1C(=O)C(=O)c1c-2ccc2c(C)cccc12,-13.0%,0.8%,?,-56.1*,?

# Assay outcomes (PubChem)
